{
  "source": "PubChem BioAssay AID1159580",
  "about": "(chemical genetic matrix, 2015)",
  "test": "chemical genetic growth profiling, strain panel (AID 1159580);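 also: tested at 20 µM; growth read once vehicle control cultures reached saturation at 30 °C; 1 = growth at the plate median or of vehicle wells; lower values mean less growth of the strain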",
  "conditions": "S. cerevisiae deletion strains, growth OD",
  "note": "Where “and” joins values, the source holds several entries; their conditions need not be identical. Equal values may be shown once. About 2,000 (36%) of roughly 5,500 compounds were called active. About 18% were inconclusive and are not listed. Rule as the data show it: active = normalized growth mostly below about 0.91 (no sharp cut-off); inconclusive = no clear call, values can overlap the other calls; inactive = mostly above about 0.92. The list shows a part of the results.",
  "data": [
    {"smiles": "O=c1c(O)c(-c2ccccc2)oc2ccccc12", "values": [
      {"measurement": "normalized growth", "setting": "locus YAL013W, strain DEP1, stronger effect = lower value", "result": "0.993 (inactive)"},
      {"measurement": "normalized growth", "setting": "locus YAL021C, strain ccr4, stronger effect = lower value", "result": "0.424 (active)"},
      {"measurement": "normalized growth", "setting": "locus YAL026C, strain drs2, stronger effect = lower value", "result": "0.17 (active)"},
      {"measurement": "normalized growth", "setting": "locus YAL030W, strain snc1, stronger effect = lower value", "result": "0.68 (active)"},
      {"measurement": "normalized growth", "setting": "locus YBL061C, strain skt5, stronger effect = lower value", "result": "0.578 (active)"},
      {"measurement": "normalized growth", "setting": "locus YBR009C, strain hhf1, stronger effect = lower value", "result": "0.61 (active)"},
      {"measurement": "normalized growth", "setting": "locus YBR021W, strain FUR4, stronger effect = lower value", "result": "1.01 (inactive)"},
      {"measurement": "normalized growth", "setting": "locus YBR023C, strain chs3, stronger effect = lower value", "result": "0.363 (active)"},
      {"measurement": "normalized growth", "setting": "locus YBR171W, strain sec66, stronger effect = lower value", "result": "0.815 (active)"},
      {"measurement": "normalized growth", "setting": "locus YBR229C, strain ROT2, stronger effect = lower value", "result": "0.963 (inactive)"},
      {"measurement": "normalized growth", "setting": "locus YBR231C, strain swc5, stronger effect = lower value", "result": "0.418 (active)"},
      {"measurement": "normalized growth", "setting": "locus YBR279W, strain paf1, stronger effect = lower value", "result": "0.447 (active)"},
      {"measurement": "normalized growth", "setting": "locus YCL011C, strain gbp2, stronger effect = lower value", "result": "0.51 (active)"},
      {"measurement": "normalized growth", "setting": "locus YCL016C, strain dcc1, stronger effect = lower value", "result": "0.628 (active)"},
      {"measurement": "normalized growth", "setting": "locus YCL029C, strain bik1, stronger effect = lower value", "result": "0.983 (inactive)"},
      {"measurement": "normalized growth", "setting": "locus YCL061C, strain MRC1, stronger effect = lower value", "result": "0.527 (active)"},
      {"measurement": "normalized growth", "setting": "locus YCL069W, strain vba3, stronger effect = lower value", "result": "0.47 (active)"},
      {"measurement": "normalized growth", "setting": "locus YCR088W, strain abp1, stronger effect = lower value", "result": "0.654 (active)"},
      {"measurement": "normalized growth", "setting": "locus YDL005C, strain med2, stronger effect = lower value", "result": "0.855 (active)"},
      {"measurement": "normalized growth", "setting": "locus YDL035C, strain GPR1, stronger effect = lower value", "result": "0.985 (inactive)"},
      {"measurement": "normalized growth", "setting": "locus YDL040C, strain nat1, stronger effect = lower value", "result": "0.794 (active)"},
      {"measurement": "normalized growth", "setting": "locus YDL074C, strain BRE1, stronger effect = lower value", "result": "1.01 (inactive)"},
      {"measurement": "normalized growth", "setting": "locus YDL101C, strain DUN1, stronger effect = lower value", "result": "0.997 (inactive)"},
      {"measurement": "normalized growth", "setting": "locus YDL185W, strain tfp1, stronger effect = lower value", "result": "0.974 (inactive)"},
      {"measurement": "normalized growth", "setting": "locus YDL192W, strain arf1, stronger effect = lower value", "result": "1 (inactive)"},
      {"measurement": "normalized growth", "setting": "locus YDR001C, strain nth1, stronger effect = lower value", "result": "0.651 (active)"},
      {"measurement": "normalized growth", "setting": "locus YDR069C, strain doa4, stronger effect = lower value", "result": "0.302 (active)"},
      {"measurement": "normalized growth", "setting": "locus YDR101C, strain arx1, stronger effect = lower value", "result": "1.03 (inactive)"},
      {"measurement": "normalized growth", "setting": "locus YDR137W, strain rgp1, stronger effect = lower value", "result": "0.363 (active)"},
      {"measurement": "normalized growth", "setting": "locus YDR150W, strain NUM1, stronger effect = lower value", "result": "0.993 (inactive)"},
      {"measurement": "normalized growth", "setting": "locus YDR159W, strain sac3, stronger effect = lower value", "result": "0.929 (inactive)"},
      {"measurement": "normalized growth", "setting": "locus YDR162C, strain NBP2, stronger effect = lower value", "result": "0.981 (inactive)"},
      {"measurement": "normalized growth", "setting": "locus YDR195W, strain ref2", "result": "1.17 [resistant] (active)"},
      {"measurement": "normalized growth", "setting": "locus YDR297W, strain sur2, stronger effect = lower value", "result": "0.709 (active)"},
      {"measurement": "normalized growth", "setting": "locus YDR318W, strain mcm21, stronger effect = lower value", "result": "0.963 (inactive)"},
      {"measurement": "normalized growth", "setting": "locus YDR334W, strain swr1, stronger effect = lower value", "result": "0.347 (active)"},
      {"measurement": "normalized growth", "setting": "locus YDR335W, strain msn5, stronger effect = lower value", "result": "0.608 (active)"},
      {"measurement": "normalized growth", "setting": "locus YDR388W, stronger effect = lower value", "result": "0.994 (inactive)"},
      {"measurement": "normalized growth", "setting": "locus YDR392W, strain spt3, stronger effect = lower value", "result": "0.135 (active)"},
      {"measurement": "normalized growth", "setting": "locus YDR502C, strain sam2, stronger effect = lower value", "result": "1.01 (inactive)"},
      {"measurement": "normalized growth", "setting": "locus YEL003W, strain gim4, stronger effect = lower value", "result": "0.595 (active)"},
      {"measurement": "normalized growth", "setting": "locus YEL037C, strain rad23, stronger effect = lower value", "result": "0.465 (active)"},
      {"measurement": "normalized growth", "setting": "locus YEL061C, strain CIN8 (second series), stronger effect = lower value", "result": "0.592 (active)"},
      {"measurement": "normalized growth", "setting": "locus YEL061C, strain CIN8, stronger effect = lower value", "result": "0.984 (inactive)"},
      {"measurement": "normalized growth", "setting": "locus YER015W, strain faa2, stronger effect = lower value", "result": "0.455 (active)"},
      {"measurement": "normalized growth", "setting": "locus YER016W, strain bim1, stronger effect = lower value", "result": "0.81 (active)"},
      {"measurement": "normalized growth", "setting": "locus YER110C, stronger effect = lower value", "result": "0.987 (inactive)"},
      {"measurement": "normalized growth", "setting": "locus YER111C, strain swi4, stronger effect = lower value", "result": "0.71 (active)"},
      {"measurement": "normalized growth", "setting": "locus YER155C, strain BEM2 (second series), stronger effect = lower value", "result": "0.602 (active)"},
      {"measurement": "normalized growth", "setting": "locus YER155C, strain BEM2, stronger effect = lower value", "result": "0.999 (inactive)"},
      {"measurement": "normalized growth", "setting": "locus YER167W, strain BCK2, stronger effect = lower value", "result": "0.99 (inactive)"},
      {"measurement": "normalized growth", "setting": "locus YFR010W, strain ubp6, stronger effect = lower value", "result": "0.291 (active)"},
      {"measurement": "normalized growth", "setting": "locus YGL078C, strain dbp3, stronger effect = lower value", "result": "0.991 (inactive)"},
      {"measurement": "normalized growth", "setting": "locus YGL086W, strain mad1, stronger effect = lower value", "result": "1.04 (inactive)"},
      {"measurement": "normalized growth", "setting": "locus YGL167C, strain pmr1, stronger effect = lower value", "result": "0.834 (active)"},
      {"measurement": "normalized growth", "setting": "locus YGL173C, strain kem1, stronger effect = lower value", "result": "0.271 (active)"},
      {"measurement": "normalized growth", "setting": "locus YGL227W, strain vid30, stronger effect = lower value", "result": "0.771 (active)"},
      {"measurement": "normalized growth", "setting": "locus YGL240W, strain doc1, stronger effect = lower value", "result": "0.643 (active)"},
      {"measurement": "normalized growth", "setting": "locus YGL248W, strain PDE1, stronger effect = lower value", "result": "0.986 (inactive)"},
      {"measurement": "normalized growth", "setting": "locus YGL253W, strain hxk2, stronger effect = lower value", "result": "0.356 (active)"},
      {"measurement": "normalized growth", "setting": "locus YGR078C, strain PAC10, stronger effect = lower value", "result": "0.991 (inactive)"},
      {"measurement": "normalized growth", "setting": "locus YGR135W, strain pre9, stronger effect = lower value", "result": "0.977 (inactive)"},
      {"measurement": "normalized growth", "setting": "locus YGR229C, strain SMI1, stronger effect = lower value", "result": "0.998 (inactive)"},
      {"measurement": "normalized growth", "setting": "locus YGR252W, strain gcn5, stronger effect = lower value", "result": "0.947 (inactive)"},
      {"measurement": "normalized growth", "setting": "locus YHR013C, strain ard1, stronger effect = lower value", "result": "0.219 (active)"},
      {"measurement": "normalized growth", "setting": "locus YHR027C, strain rpn1, stronger effect = lower value", "result": "0.268 (active)"},
      {"measurement": "normalized growth", "setting": "locus YHR030C, strain SLT2, stronger effect = lower value", "result": "0.991 (inactive) and 0.591 (active)"},
      {"measurement": "normalized growth", "setting": "locus YHR079C, strain IRE1 (second series), stronger effect = lower value", "result": "0.993 (inactive)"},
      {"measurement": "normalized growth", "setting": "locus YHR079C, strain IRE1, stronger effect = lower value", "result": "0.812 (active)"},
      {"measurement": "normalized growth", "setting": "locus YHR094C, strain hxt1, stronger effect = lower value", "result": "0.975 (inactive)"},
      {"measurement": "normalized growth", "setting": "locus YHR129C, strain ARP1, stronger effect = lower value", "result": "0.982 (inactive)"},
      {"measurement": "normalized growth", "setting": "locus YHR142W, strain chs7, stronger effect = lower value", "result": "0.294 (active)"},
      {"measurement": "normalized growth", "setting": "locus YHR200W, strain rpn10, stronger effect = lower value", "result": "0.992 (inactive)"},
      {"measurement": "normalized growth", "setting": "locus YIL066C, strain RNR3, stronger effect = lower value", "result": "0.978 (inactive)"},
      {"measurement": "normalized growth", "setting": "locus YIL073C, strain SPO22, stronger effect = lower value", "result": "0.996 (inactive)"},
      {"measurement": "normalized growth", "setting": "locus YIL125W, strain kgd1, stronger effect = lower value", "result": "0.999 (inactive)"},
      {"measurement": "normalized growth", "setting": "locus YIR030C, strain dcg1, stronger effect = lower value", "result": "0.998 (inactive)"},
      {"measurement": "normalized growth", "setting": "locus YJL092W, strain hpr5, stronger effect = lower value", "result": "0.545 (active)"},
      {"measurement": "normalized growth", "setting": "locus YJL095W, strain BCK1 (second series), stronger effect = lower value", "result": "0.453 (active)"},
      {"measurement": "normalized growth", "setting": "locus YJL095W, strain BCK1, stronger effect = lower value", "result": "0.983 (inactive) and 0.617 (active)"},
      {"measurement": "normalized growth", "setting": "locus YJL115W, strain asf1, stronger effect = lower value", "result": "0.616 (active)"},
      {"measurement": "normalized growth", "setting": "locus YJL129C, strain trk1, stronger effect = lower value", "result": "0.77 (active)"},
      {"measurement": "normalized growth", "setting": "locus YJL134W, strain LCB3, stronger effect = lower value", "result": "0.986 (inactive)"},
      {"measurement": "normalized growth", "setting": "locus YJL154C, strain vps35, stronger effect = lower value", "result": "0.752 (active)"},
      {"measurement": "normalized growth", "setting": "locus YJL164C, strain tpk1, stronger effect = lower value", "result": "0.333 (active)"},
      {"measurement": "normalized growth", "setting": "locus YJL166W, strain qcr8, stronger effect = lower value", "result": "0.355 (active)"},
      {"measurement": "normalized growth", "setting": "locus YJL168C, strain set2, stronger effect = lower value", "result": "0.994 (inactive)"},
      {"measurement": "normalized growth", "setting": "locus YJL187C, strain SWE1 (second series), stronger effect = lower value", "result": "1.01 (inactive)"}
    ]}
  ]
}
